Results reported in PubChem BioAssay (EPA / NIEHS).
“And” between values parts separate entries of the source, which are not always exact repeats. Identical values can stand only once. Results filed as inconclusive are left out. The source made the active and inactive calls. How the source made its calls, unless noted: active means hit-call score of the fitted dose curve at least 0.9, where 1 is the maximum; inactive means score below 0.9.

Experiments:
[1] = BSK_BT_PBMCCytotoxicity: PBMC Cytotoxicity Assessment in the BioMAP Diversity Plus: BT Assay (AID 2284225); conditions: primary human B cells with PBMC;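 further: PBMC viability measured by Alamar Blue dye reduction fluorescence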
In short: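 75,000 cells/well; cpd 1 h → SEB + TSST-1 (20 ng/mL final each) → 90 h → Alamar Blue 6 h → fluor. 546/580 nm. DMSO = neg. control/baseline.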

[2] = read-out: Secreted IgG (sIgG), gene 3500; experiment: BSK_BT_sIgG: BioMAP Diversity Plus: BT Assay for Secreted IgG (sIgG) Biomarker Activity (AID 2284226); conditions: primary human B cells with PBMC
In short: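 B cells co-cultured with PBMC were dosed with chemical and secreted IgG quantified by ELISA at 24 h. Activity was fitted in the positive direction relative to DMSO as negative control and baseline.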

[3] = BSK_BT_Bcell_Proliferation: Viability Assessment in the BioMAP Diversity Plus: BT Assay for B cell Proliferation (AID 2284227); conditions: primary human B cells with PBMC
In short: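 SRB-based protein staining (0.1% SRB after 10% TCA fixation, 560 nm) quantifies proliferation in human B cells co-cultured with PBMC, 72 h post-dosing, with signal gain scored relative to DMSO negative control.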

[4] = read-out: Interleukin 6 (IL6), IL6 (gene 3569); experiment: BSK_BT_xIL6: BioMAP Diversity Plus: BT Assay for Interleukin 6 (IL6) Biomarker Activity (AID 2284228); conditions: primary human B cells with PBMC
In short: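 Human B cell plus PBMC co-culture exposed to test chemical for 24 h; secreted IL-6 quantified by Luminex xMAP bead assay. Activity fitted in the positive direction against DMSO as negative control and baseline.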

[5] = read-out: Interleukin 17A (IL17A), IL17A (gene 3605); experiment: BSK_BT_xIL17A: BioMAP Diversity Plus: BT Assay for Interleukin 17A (IL17A) Biomarker Activity (AID 2284229); conditions: primary human B cells with PBMC
In short: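 B cells co-cultured with PBMC were exposed to test chemicals, and secreted IL-17A was quantified 24 h after dosing by Luminex xMAP bead immunoassay. Activity was fitted in the gain direction against DMSO as baseline.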

[6] = read-out: Tumor necrosis factor (Homo sapiens) (UniProt P01375); experiment: BSK_BT_xTNFa: BioMAP Diversity Plus: BT Assay for Tumor necrosis factor alpha (TNF-alpha) Biomarker Activity (AID 2284230); conditions: primary human B cells with PBMC
In short: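 Compounds were added to a B cell plus PBMC co-culture, and after 24 h secreted TNF-alpha was quantified with Luminex xMAP technology, with responses fitted upward from the DMSO control.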

[7] = read-out: Vascular cell adhesion molecule 1 (VCAM1), VCAM1 (gene 7412); experiment: BSK_MyoF_VCAM1: BioMAP Diversity Plus: MyoF Assay for Vascular cell adhesion molecule 1 (VCAM1) Biomarker Activity (AID 2284231); conditions: primary human lung fibroblasts
In short: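 Primary human lung fibroblasts were dosed with test chemical for 24 h, then cell-surface VCAM-1 was measured by ELISA. Activity was fitted in the positive direction against DMSO as negative control and baseline.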

[8] = CCTE_Mundy_HCI_Cortical_Synap_Neur_Matur_NeuriteCount: CCTE's Synaptogenesis and Neurite Maturation Assay in rat cortical cells for Neurite Count, Mundy Lab (AID 2284222);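 further: exposure from day 7 to day 12 in vitro with readout at day 12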
In short: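 Chemical exposure runs DIV 7–12 in rat cortical cultures, glia suppressed by AraC at DIV 5; measurement is at DIV 12. Imaging-derived neurite counts are fitted against DMSO baseline.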

[9] = CCTE_Mundy_HCI_Cortical_Synap_Neur_Matur_CellBodySpotCount: CCTE's Synaptogenesis and Neurite Maturation Assay in rat cortical cells for Cell Body Spot Count, Mundy Lab (AID 2284223)
In short: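 Rat primary cortical cultures received AraC at DIV 5 to arrest glia, were dosed with chemical at DIV 7 with media change, and were fixed at DIV 12 (288.33 h). Synaptophysin puncta on MAP2-positive cell bodies per neuron were counted by high-content imaging versus DMSO.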

[10] = CCTE_Mundy_HCI_hNP1_Pro_ResponderAvgInten: CCTE's Proliferation Assay in human neuroprogenitor cells, Mundy Lab (AID 2284224; active means hit-call score of the fitted dose curve at least 0.9, where 1 is the maximum;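 further: human neural progenitor cells hNP1 derived from WA09 embryonic stem cells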)
In short: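 Proliferation was scored as BrdU labelling intensity in human neural progenitors derived from WA09 embryonic cells, measured 26.25 hours after chemical dosing. Activity was fitted relative to DMSO.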

Measured: AC50

Chain of Tumor necrosis factor (Homo sapiens) (P01375 whole entry, looked up): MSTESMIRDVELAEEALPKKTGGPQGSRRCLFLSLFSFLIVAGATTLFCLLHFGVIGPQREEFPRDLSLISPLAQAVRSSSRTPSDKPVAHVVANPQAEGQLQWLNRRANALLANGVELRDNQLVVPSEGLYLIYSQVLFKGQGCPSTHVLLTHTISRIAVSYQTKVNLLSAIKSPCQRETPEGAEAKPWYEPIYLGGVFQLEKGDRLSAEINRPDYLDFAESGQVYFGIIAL

CC1OC1C1CCC2(C)OC2C1 (configuration not stated)
inactive: [1] | [2] | [3] | [4] | [5] | [6] | [7]

c1ccc2c(c1)ccc1cc3c(ccc4ccccc43)cc12
active: [4] 3.57 µM and 15 nM
inactive: [1] | [2] | [3] | [5] | [6] | [7]

O=c1c2ccccc2oc2ccccc12
active: [2] 11.7 µM
inactive: [1] | [3] | [4] | [5] | [6] | [7]

CCOc1nc(F)cc2nc(S(=O)(=O)Nc3c(Cl)cccc3C(=O)OC)nn12
inactive: [1] | [2] | [3] | [4] | [5] | [6] | [7]

c1ccc2c(c1)ccc1ncccc12
active: [4] 1.14 µM
inactive: [1] | [2] | [3] | [5] | [6] | [7]

CCCCCCCCc1ccc(Nc2ccc(CCCCCCCC)cc2)cc1
inactive: [1] | [2] | [3] | [4] | [5] | [6] | [7]

C=CCOCC(O)CCl (configuration not stated)
inactive: [1] | [3] | [4] | [5] | [6] | [7]
active: [2] 20 µM

C=CC=CC=CCCCCC
active: [2] 7.13 µM | [4] 6.43 µM
inactive: [1] | [3] | [5] | [6] | [7]

COc1ccc2nc(N)sc2c1
inactive: [1] | [2] | [3] | [4] | [5] | [6] | [7]

Nc1ncn([C@@H]2O[C@H](CO)[C@@H](O)[C@H]2O)c(=O)n1
active: [10] 8.32 µM
inactive: [8] | [9]

COCc1c(C(C)C)nc(C(C)C)c(/C=C/[C@@H](O)C[C@@H](O)CC(=O)O)c1-c1ccc(F)cc1
active: [2] 0.0231 µM | [3] 0.24 µM | [4] 0.494 µM | [5] 0.312 µM | [6] 0.512 µM | [7] 0.0229 µM
inactive: [1]

O=C(Nc1ccccc1SSc1ccccc1NC(=O)c1ccccc1)c1ccccc1
inactive: [7]
active: [1] 6.24 µM | [2] 4.59 µM | [3] 5.95 µM | [4] 13.2 µM | [5] 5.93 µM | [6] 11.7 µM

S=C(NC1CCCCC1)NC1CCCCC1
active: [2] 20 µM | [3] 31.2 µM
inactive: [1] | [4] | [5] | [6] | [7]

O=C(Cl)c1cc(C(=O)Cl)cc(C(=O)Cl)c1
active: [1] 28 µM | [2] 14.6 µM | [3] 29.3 µM | [4] 27.6 µM | [5] 15.4 µM | [6] 31.9 µM | [7] 35.3 µM

c1ccc(-c2ccccn2)nc1
inactive: [1] | [3] | [4] | [5] | [6] | [7]
active: [2] 20 µM

CC(C)C(=O)C(C)C
inactive: [1] | [2] | [3] | [4] | [5] | [6] | [7]

C#CC1(O)CC[C@H]2[C@@H]3CCC4=CCCC[C@@H]4[C@H]3CC[C@@]21C (some centres not stated)
active: [1] 34.3 µM | [2] 10.7 µM | [3] 30.1 µM | [4] 28.1 µM | [5] 14.5 µM | [6] 34.2 µM | [7] 33.1 µM

C=CCOc1c(Br)cc(Br)cc1Br
inactive: [1] | [2] | [3] | [4] | [5] | [6]
active: [7] 23.7 µM

CC(C)(c1cc(Br)c(OCCO)c(Br)c1)c1cc(Br)c(OCCO)c(Br)c1
inactive: [1]
active: [2] 8.71 µM | [3] 21.2 µM | [4] 16.2 µM | [5] 20.8 µM | [6] 30.2 µM | [7] 7.89 µM

C=CC(=O)OCC(Br)CBr (configuration not stated)
active: [1] 20.5 µM | [2] 7.95 µM | [3] 20 µM | [4] 12.9 µM | [5] 7.7 µM | [6] 28.1 µM | [7] 20 µM

CCCCC/C=C\C/C=C\CCCCCCCC(=O)OC
active: [1] 24.3 µM | [2] 20 µM | [3] 26.3 µM | [4] 24.8 µM | [5] 23.8 µM | [6] 30 µM
inactive: [7]

CCCCNc1ccc(NCCCC)c2c1C(=O)c1ccccc1C2=O
inactive: [1] | [2] | [3] | [4] | [5] | [6] | [7]

CCCCC(CC)COC(=O)c1ccccc1O (configuration not stated)
active: [2] 7.14 µM
inactive: [1] | [3] | [4] | [5] | [6] | [7]

CCCCCCCCCCCCCCCC[N+](C)(C)CC
active: [1] 6.46 µM | [2] 0.0956 µM | [3] 1.81 µM | [4] 13.4 µM | [5] 1.63 µM | [6] 12 µM | [7] 1.71 µM

CC1(C)S[C@@H]2[C@H](NC(=O)COc3ccccc3)C(=O)N2[C@H]1C(=O)O
inactive: [8] | [9]

O=Nc1ccc(O)cc1
inactive: [1] | [2] | [3] | [4] | [5] | [6] | [7]

CCO[Si](CCCN=C=O)(OCC)OCC
inactive: [1] | [2] | [3] | [4] | [5] | [6] | [7]

N[C@H]1C(O)O[C@H](CO)[C@H](O)[C@@H]1O (some centres not stated)
inactive: [8] | [9] | [10]

C/C=C\C/C=C/CCCCCCCCOC(C)=O
active: [1] 20 µM | [2] 17 µM | [3] 28 µM | [4] 15.2 µM | [5] 15.1 µM | [6] 20 µM
inactive: [7]

N#[N+]c1ccc2c(S(=O)(=O)[O-])cccc2c1O
inactive: [1] | [2] | [3] | [4] | [5] | [6] | [7]
